# From the supplement of paper PMC3342239
# Counter-ions that a name gives are not always drawn.
# System: Saccharomyces cerevisiae
# Experiment: fraction of cells in G1 phase (DNA content, flow cytometry); higher = more cells with unreplicated DNA (G1 delay)
# Settings: temperature: 30 C; YPD; JTY2953 pdr5 snq2 (sensitized); drug added to: cultures diluted from stationary phase; 6-7 h
# Method in brief: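 Overnight cultures of sensitized JTY2953 were diluted 1∶200 into drug at a final 20 µg/ml and fixed after 6–7 h, and further runs treated dividing JTY2953 or BY4741, fixing them 6 h and 4.33 h later respectively. All growth used YPD at 30°C with S. cerevisiae and library drugs. After ethanol fixation and SYTOX Green staining, flow cytometry recorded 10,000 events. The G1 fraction equals the Dean-Jett-Fox G1 peak area over the G1 plus G2/M areas.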
row,Compound,fraction of cells in G1 phase
1,COc1ccc2c3c1O[C@H]1C[C@@H](O)C=C[C@@]31CCN(C)C2 [Galanthamine HBr] (69.5987 µM),0.538
2,COc1ccccc1OCCNCC(O)COc1cccc2[nH]c3ccccc3c12 (configuration not stated) [Carvedilol] (49.2022 µM),0.525
3,O=C1CN2Cc3c(ccc(Cl)c3Cl)N=C2N1 [Anagrelide] (78.0967 µM),0.469
4,O=C(Nc1cccc2c(=O)cc(-c3nnn[nH]3)oc12)c1ccc(OCCCCc2ccccc2)cc1 [Pranlukast] (41.5355 µM),0.561
5,CCCCc1ncc(/C=C(\Cc2cccs2)C(=O)O)n1Cc1ccc(C(=O)O)cc1 [Eprosartan] (47.1117 µM),0.493
6,C[C@]12C=CC(=O)C=C1CC[C@@H]1[C@@H]2[C@@H](O)C[C@@]2(C)[C@H]1CC[C@]2(O)C(=O)CO [Prednisolone] (55.4855 µM),0.466
7,C[N+](C)(C)CCOC(=O)CCC(=O)OCC[N+](C)(C)C [Succinylcholine] (68.8691 µM),0.467
8,c1ccc2c(CC3=NCCN3)cccc2c1 [Naphazoline HCl] (95.1108 µM),0.456
9,CC=CC(=O)N(CC)c1ccccc1C [Crotamiton] (98.3833 µM),0.503
10,O=C1C(=O)c2ccccc2C(O)=C1C1CCC(c2ccc(Cl)cc2)CC1 (configuration not stated) [Atovaquone] (54.5185 µM),0.493
11,COc1cc(-c2ccc(=O)[nH]n2)ccc1OC(F)F [Zardaverine] (74.5651 µM),0.566
12,CCN[C@H]1C[C@H](C)S(=O)(=O)c2sc(S(N)(=O)=O)cc21 [Dorzolamide] (61.6443 µM),0.499
